The values below come from PubChem BioAssay (Tox21).

Inconclusive results are not listed. Entries that show only a call come without a potency. Activity calls are given as the source filed them. Calls come from the whole dose curve; as a rule, active = well fitted cell-killing curve with a large enough effect in the repeat runs; inconclusive = weak or mixed curves, or effect the other way; inactive = flat fitted curve, though single readings scatter.

The test in a line: qHTS RealTime-Glo MT Cell Viability Assay in HEK293 cells - 0 hour (AID 1224880). Note: top concentration of the series differs between compounds; nearly all actives have a fitted effect of over 45% in size. The following applies: RealTime-Glo luminescence; series mostly up to 76.8 µM; activity change, negative = cytotoxicity: at the top concentration. The gist of the method: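 Cells were seeded together with NanoLuc luciferase and a prosubstrate that viable cells reduce to a luciferase substrate. After a 5 h incubation at 37 C/5% CO2, compounds were added and luminescence was measured repeatedly during 40 h of treatment.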
On the technique in general: qHTS replaces the single test concentration by a dilution series.
`CCC(C)OC(=O)c1ccc(O)cc1` (stereo unspecified): the Potency result was “inactive”.
As for `C/C=C/C(=O)O`, the Potency entry is “inactive”.
The same measure, in the same setting: the result for `Cn1cnc([N+](=O)[O-])c1Sc1ncnc2nc[nH]c12` reads “inactive”; that for `Cc1cccc(N(C)C(=S)Oc2ccc3ccccc3c2)c1`, “inactive”.
Same read-out and setting: next, `O=C=Nc1ccc(Cc2ccc(N=C=O)cc2)cc1`: “inactive”.
The same measure, in the same setting: next, `O=CCc1ccccc1`: “inactive”; `CC(C(=O)O)c1cccc(C(=O)c2ccccc2)c1` (stereo unspecified): “inactive”; `CC(=O)C1(C)CC2=C(CCCC2(C)C)CC1C` (stereo unspecified): “inactive”.
Consider `c1cc(N(CC2CO2)CC2CO2)ccc1OCC1CO1` (stereo unspecified), for which the Potency result was “inactive”.
On the same count and under the same terms, the result for `CCOCCOCCO` reads “inactive”.
Still for that read-out and setting: next, `CN(C)C(=N)N=C(N)N`: “inactive”; `COC(C)COC(C)COC(C)CO` (stereo unspecified): “inactive”.
Consider `O=C1c2cccc(O)c2C(=O)c2c(O)cccc21`, for which the “activity change, negative = cytotoxicity” value was -2.21% [at 35.3 µM] (inactive).
On to `O=C(O)c1ccccc1Nc1cccc(C(F)(F)F)c1`, for which the Potency result was “inactive”.
On the same count and under the same terms, the result for `Cc1ccc2c(n1)Oc1ccc(C(C)C(=O)OCC(=O)N(C)C)cc1C2` (stereo unspecified) reads “inactive”; that for `O=C(Nc1ccc(Cl)cc1)Nc1ccc(Cl)c(Cl)c1`, “inactive”; that for `C#C[C@]1(O)CC[C@H]2[C@@H]3CCc4cc(OC)ccc4[C@H]3CC[C@@]21C`, “inactive”.
The same measure, in the same setting: the result for `O=C(c1ccccc1)c1ccccc1O` reads “inactive”; that for `CCCCc1oc2ccccc2c1C(=O)c1cc(I)c(OCCN(CC)CC)c(I)c1`, “inactive”; that for `CCCCC(CC)COC(=O)c1ccc(N(C)C)cc1` (stereo unspecified), “inactive”.
On the same count and under the same terms, next, `C=CC(C)(CCC=C(C)C)OC(C)=O` (stereo unspecified): “inactive”.
For the compound `COc1ccccc1/C=C/C=O`, the Potency entry was “inactive”.
Still for that read-out and setting: next, `CC(=O)c1ccccn1`: “inactive”; `CC(=O)Oc1ccccc1C(=O)Nc1ncc([N+](=O)[O-])s1`: “inactive”.
Regarding `CC(C)Oc1ccc2c(=O)c(-c3ccccc3)coc2c1`, the Potency result is “inactive”.
Same read-out and setting: the result for `Oc1ccc(O)cc1` reads “inactive”.
On the same count and under the same terms, the result for `OC[C@H]1O[C@@H]2O[C@H]3[C@H](O)[C@@H](O)[C@@H](O[C@H]4[C@H](O)[C@@H](O)[C@@H](O[C@H]5[C@H](O)[C@@H](O)[C@@H](O[C@H]6[C@H](O)[C@@H](O)[C@@H](O[C@H]7[C@H](O)[C@@H](O)[C@@H](O[C@H]8[C@H](O)[C@@H](O)[C@@H](O[C@H]1[C@H](O)[C@H]2O)O[C@@H]8CO)O[C@@H]7CO)O[C@@H]6CO)O[C@@H]5CO)O[C@@H]4CO)O[C@@H]3CO` reads “inactive”; that for `O=C(Nc1ccc([N+](=O)[O-])cc1Cl)c1cc(Cl)ccc1O`, “inactive”; that for `Brc1cc(Oc2cc(Br)c(Br)c(Br)c2Br)c(Br)c(Br)c1Br`, “inactive”.
Consider `CCC(C)c1ccccc1O` (stereo unspecified), for which the Potency result was “inactive”.
Consider `S=C(NC1CCCCC1)NC1CCCCC1`, for which the Potency result was “inactive”.
Take `CCCCOCCOCCO`: the Potency entry is “inactive”.
As for `O=C(COc1ccc(Cl)cc1)N1CCN(Cc2ccc3c(c2)OCO3)CC1`, the Potency entry is “inactive”.
On the same count and under the same terms, the result for `O=C(c1ccc(OCCN2CCCCC2)cc1)c1c(-c2ccc(O)cc2)sc2cc(O)ccc12` reads “inactive”; that for `CC(C)OC(=O)C(C)(C)Oc1ccc(C(=O)c2ccc(Cl)cc2)cc1`, “inactive”; that for `O=C(/C=C/C=C/c1ccc2c(c1)OCO2)N1CCCCC1`, “inactive”.
